# Measurements from PubChem BioAssay (NCI).
# Several values for one entry are separate records, joined by “and”; a condition that tells them apart may be missing. Equal values may be shown once. Compounds without any hit were thinned out: in the full panel of roughly 83,000, 20% have a hit.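 Step 1: grow cells in 96-well plates. Step 2: add test compound at a single concentration. Step 3: incubate 48 h. Step 4: record percent growth.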 Activity calls are given as the source filed them. Rule for the calls: active = growth percent below 10; inactive = the rest.
# How the values were obtained:
# Test in all cases: NCI-60 one-dose screen, 48 h (100 = growth as untreated, 0 = no growth, -100 = all killed)
# Conditions in all cases: 10 µM unless noted
# [1] = test system: SR leukemia
# [2] = test system: RPMI-8226 leukemia
# [3] = test system: OVCAR-8 ovarian
# [4] = test system: OVCAR-5 ovarian
# [5] = test system: OVCAR-4 ovarian
# [6] = test system: SK-OV-3 ovarian
# [7] = test system: IGROV1 ovarian
# [8] = test system: OVCAR-3 ovarian
# [9] = test system: HS 578T breast
# [10] = test system: NCI/ADR-RES ovarian
SMILES,growth [1],growth [2],growth [3],growth [4],growth [5],growth [6],growth [7],growth [8],growth [9],growth [10]
CCOc1ccc(Nc2c3ccccc3nc3ccccc23)cc1,81.6% (inactive) and 7.88% (active) and -40.6% (active),81.3% (inactive) and 18% (inactive) and -19.7% (active),83.6% (inactive) and 22.9% (inactive) and 36.9% (inactive),90.8% (inactive) and 29.4% (inactive) and 47.8% (inactive),90.9% (inactive) and 36.4% (inactive) and 37.9% (inactive),96.6% (inactive) and 30.7% (inactive) and 40.5% (inactive),92.1% (inactive) and 20.4% (inactive) and 16.5% (inactive),96.5% (inactive) and 17.9% (inactive) and 35.1% (inactive),88.5% (inactive) and 60.2% (inactive) and 61.7% (inactive),82.8% (inactive) and 22.6% (inactive) and 16.8% (inactive)
COc1ccc(/C(C#N)=C/c2ccccn2)cc1,91.1% (inactive) and 87.7% (inactive),93.8% (inactive),103% (inactive) and 110% (inactive),110% (inactive) and 107% (inactive),96.1% (inactive) and 93.9% (inactive),111% (inactive) and 126% (inactive),115% (inactive) and 113% (inactive),110% (inactive) and 130% (inactive),104% (inactive) and 309% (inactive),101% (inactive) and 54.3% (inactive)
Nc1n[nH]c(=S)n1-c1ccc(Cl)cc1,96.6% (inactive),80.8% (inactive),100% (inactive),98.6% (inactive),99.5% (inactive),102% (inactive),110% (inactive),100% (inactive),100% (inactive),100% (inactive)
Oc1c(CN2CCCCC2)ccc2cccnc12,32.4% (inactive) and 33.2% (inactive),58.5% (inactive),33.1% (inactive) and 23.3% (inactive),68.9% (inactive) and 51.1% (inactive),29.3% (inactive),54.5% (inactive) and 50.8% (inactive),46% (inactive) and 55.3% (inactive),14.4% (inactive) and 52.7% (inactive),89.5% (inactive) and 89.1% (inactive),7.05% (active) and 4.34% (active)
O=C(N/N=C/c1ccccc1)N/N=C/c1ccccc1,93.8% (inactive) and 106% (inactive),104% (inactive) and 100% (inactive),103% (inactive) and 107% (inactive),109% (inactive) and 105% (inactive),115% (inactive),106% (inactive) and 111% (inactive),99.9% (inactive) and 106% (inactive),120% (inactive),118% (inactive) and 91.7% (inactive),114% (inactive) and 106% (inactive)
COc1cc2c(c(OC)c1OC)-c1ccc(OC)c(=O)cc1[C@@H](NC(C)=O)CC2,4.98% (active) and 2.6% (active) and 5.4% (active),9.21% (active) and 2.34% (active),10.3% (inactive) and 14.4% (inactive),47.5% (inactive) and 20.8% (inactive) and 31.2% (inactive),48.4% (inactive) and 57.7% (inactive) and 56.4% (inactive),13.8% (inactive) and 25.8% (inactive) and 36.1% (inactive),16.5% (inactive) and 15.3% (inactive),-57.4% (active) and -0.335% (active) and -49% (active),42.6% (inactive) and -0.967% (active) and 55.1% (inactive),0.46% (active) and 8.85% (active) and -20.9% (active)
CC(=O)Oc1cc(C(=O)O)cc(OC(C)=O)c1OC(C)=O,117% (inactive) and 101% (inactive),96.7% (inactive) and 102% (inactive),103% (inactive) and 99.9% (inactive),117% (inactive) and 94.9% (inactive),109% (inactive) and 97% (inactive),94.1% (inactive) and 102% (inactive),130% (inactive) and 95.8% (inactive),105% (inactive),99.5% (inactive) and 112% (inactive),103% (inactive) and 96.7% (inactive)
CN(C)CCC(=O)c1ccc(Cl)cc1,110% (inactive),75.4% (inactive) and 58% (inactive),110% (inactive) and 105% (inactive),117% (inactive) and 113% (inactive),105% (inactive) and 118% (inactive),108% (inactive),100% (inactive) and 116% (inactive),115% (inactive) and 113% (inactive),112% (inactive),114% (inactive) and 104% (inactive)
c1ccc(NCc2ccc3c(c2)OCO3)cc1,92.5% (inactive) and 92.2% (inactive),99.6% (inactive) and 93.7% (inactive),98.1% (inactive),110% (inactive) and 98% (inactive),106% (inactive) and 108% (inactive),92.4% (inactive) and 99.3% (inactive),118% (inactive) and 102% (inactive),103% (inactive) and 105% (inactive),109% (inactive) and 104% (inactive),106% (inactive) and 105% (inactive)
Cc1ccc(-c2noc(CC(=O)c3ccc([N+](=O)[O-])cc3)n2)cc1,98.1% (inactive),116% (inactive),100% (inactive),97.5% (inactive),102% (inactive),97.6% (inactive),104% (inactive),102% (inactive),99.8% (inactive),104% (inactive)
CN(C)c1ccc(C(=C2C=CC(=[N+](C)C)C=C2)c2ccccc2Cl)cc1,-38.3% (active),-22.6% (active),-77.5% (active) and -77.8% (active),-27.8% (active) and -93.8% (active),4.46% (active) and -27% (active),-38.7% (active) and -32.4% (active),-81.1% (active) and -67.1% (active),-88.9% (active) and -91.4% (active),-37.3% (active) and -21.2% (active),23.2% (inactive) and 9.87% (active)
O[C@H](c1cc(C(F)(F)F)nc2c(C(F)(F)F)cccc12)[C@@H]1CCCCN1,11.7% (inactive),70.1% (inactive) and 79.2% (inactive),80.3% (inactive) and 64.2% (inactive),79.5% (inactive) and 69.3% (inactive),69.7% (inactive) and 59.8% (inactive),79.1% (inactive) and 74.6% (inactive),47.8% (inactive) and 46.4% (inactive),68.1% (inactive) and 55% (inactive),66.3% (inactive) and 63% (inactive),65.7% (inactive) and 56.1% (inactive)
Oc1c(Cl)cc(Cl)cc1Sc1cc(Cl)cc(Cl)c1O,42.1% (inactive) and 77.1% (inactive) and 107% (inactive),11.8% (inactive) and -29% (active) and 41.3% (inactive),31.7% (inactive) and 2.65% (active) and 71.7% (inactive),49.9% (inactive) and 102% (inactive),78.1% (inactive) and 38.2% (inactive) and 93.3% (inactive),74.6% (inactive) and 96.4% (inactive),56.5% (inactive) and 33.3% (inactive) and 73.7% (inactive),47.1% (inactive) and 11.6% (inactive) and 76.5% (inactive),47.9% (inactive) and 53.5% (inactive) and 78.2% (inactive),15.8% (inactive) and 10.8% (inactive) and 82.7% (inactive)
CNC(=O)c1cc(Oc2ccc(NC(=O)Nc3ccc(Cl)c(C(F)(F)F)c3)cc2)ccn1,-8.61% (active) and 23.9% (inactive),-11.5% (active) and -19.3% (active),5.3% (active) and -16.5% (active),16.6% (inactive) and 15.4% (inactive),26.2% (inactive) and 25.2% (inactive),-20.9% (active) and 12.5% (inactive),-24.8% (active) and -70.7% (active),18.9% (inactive) and 3.16% (active),-8.13% (active),-10.9% (active) and -12.5% (active)
Oc1nc(NCCc2ccccc2)sc1/C=C1\C=Nc2ncccc21,-1.51% (active) and 5.6% (active),38.7% (inactive) and 39.2% (inactive),9.67% (active) and 14% (inactive),18.1% (inactive) and 37.8% (inactive),32.3% (inactive) and 23.8% (inactive),2.11% (active) and 27% (inactive),25.6% (inactive) and 14% (inactive),3.41% (active) and 5.65% (active),8.82% (active) and 8.78% (active),58.4% (inactive) and 72.9% (inactive)
